Experimental data reported in PubChem BioAssay.
Activity calls are given as the source filed them.

Assays:
[1] = compounds binding Alexa647 anti-His antibody – biochemical, small-molecule microarray, 635 nm fluorescence, artefact control for SMM control protein annotation, primary screen (AID 1128); conditions: higher = more signal;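 note: score merges feature fluorescence with signal-to-noise for each printed compound spot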
[2] = system: Human papillomavirus type 1a E7 protein (residues 1-88); experiment: HPV1a E7 small-molecule binders, primary screen, biochemical, small-molecule microarray, residues 1-88, 635 nm (AID 1129); conditions: small-molecule microarray binding, fluorescence 635 nm; higher = more signal
[3] = target: Focal adhesion kinase 1 (Homo sapiens) (UniProt Q05397); experiment: PTK2 protein binding on printed compound slides – biochemical, small-molecule microarray, 635/667 nm fluorescence, BSA, DTT, primary screen (AID 1130); conditions: 635 nm fluorescence, higher = more signal;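 note: composite of spot emission at 667 nm and signal to noise over triplicate slides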
Chain of Focal adhesion kinase 1 (Homo sapiens) (Q05397 whole entry, looked up): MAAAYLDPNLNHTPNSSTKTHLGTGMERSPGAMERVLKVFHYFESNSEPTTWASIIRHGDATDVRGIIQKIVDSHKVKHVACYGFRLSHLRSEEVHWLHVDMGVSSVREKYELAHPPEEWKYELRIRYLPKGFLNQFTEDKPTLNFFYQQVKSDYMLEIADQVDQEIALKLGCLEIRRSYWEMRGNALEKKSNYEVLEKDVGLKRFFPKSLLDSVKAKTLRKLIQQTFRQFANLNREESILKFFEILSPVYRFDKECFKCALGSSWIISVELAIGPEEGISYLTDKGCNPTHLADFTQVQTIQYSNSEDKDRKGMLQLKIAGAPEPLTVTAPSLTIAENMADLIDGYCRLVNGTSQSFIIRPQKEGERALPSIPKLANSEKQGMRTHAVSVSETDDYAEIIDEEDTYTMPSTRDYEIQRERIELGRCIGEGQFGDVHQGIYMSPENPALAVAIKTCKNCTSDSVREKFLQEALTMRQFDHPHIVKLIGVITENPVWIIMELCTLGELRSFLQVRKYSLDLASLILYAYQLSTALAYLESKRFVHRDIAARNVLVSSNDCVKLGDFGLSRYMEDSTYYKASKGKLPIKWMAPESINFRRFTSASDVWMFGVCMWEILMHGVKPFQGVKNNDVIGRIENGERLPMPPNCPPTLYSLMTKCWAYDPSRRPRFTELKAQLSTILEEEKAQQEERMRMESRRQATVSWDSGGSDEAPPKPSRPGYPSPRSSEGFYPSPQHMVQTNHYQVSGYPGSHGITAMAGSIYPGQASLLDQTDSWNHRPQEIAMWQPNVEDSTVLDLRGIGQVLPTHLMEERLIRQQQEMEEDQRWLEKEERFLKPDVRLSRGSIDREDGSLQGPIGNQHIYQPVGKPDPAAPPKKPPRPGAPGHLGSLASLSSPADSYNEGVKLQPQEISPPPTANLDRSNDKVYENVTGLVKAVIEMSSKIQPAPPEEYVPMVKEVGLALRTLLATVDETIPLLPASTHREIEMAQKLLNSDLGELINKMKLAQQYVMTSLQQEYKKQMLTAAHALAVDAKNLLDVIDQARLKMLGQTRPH

[4] = system: Fibrinogen (Alexa647-labelled); experiment: Alexa647-fibrinogen binding to printed small molecules – biochemical, small-molecule microarray, 635/667 nm fluorescence, artefact control for SMM control-protein annotation, profiling panel (AID 1131); conditions: fibrinogen-A647 binding fluorescence, higher = more signal;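 note: z-score merges 667 nm fluorescence with per-spot signal-to-noise over triplicate slides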
[5] = target: Follistatin (Homo sapiens) (UniProt P19883); experiment: FST protein binding to printed compounds – biochemical, small-molecule microarray, 635/667 nm fluorescence, primary screen (AID 1132); conditions: 635 nm fluorescence, higher = more signal
Chain of Follistatin (Homo sapiens) (P19883 whole entry, looked up): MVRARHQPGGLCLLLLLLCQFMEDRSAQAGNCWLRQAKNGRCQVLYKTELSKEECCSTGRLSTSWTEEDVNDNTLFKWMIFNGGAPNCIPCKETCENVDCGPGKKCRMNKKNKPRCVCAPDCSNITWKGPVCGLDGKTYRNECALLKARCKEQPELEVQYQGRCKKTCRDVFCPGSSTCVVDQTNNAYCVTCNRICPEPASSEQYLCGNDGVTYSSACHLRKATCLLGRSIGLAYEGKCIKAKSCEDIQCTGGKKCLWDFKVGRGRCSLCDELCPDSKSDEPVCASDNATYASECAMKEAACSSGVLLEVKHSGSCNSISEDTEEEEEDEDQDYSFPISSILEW

[6] = target: Fibroblast growth factor 2 (Homo sapiens) (UniProt P09038); experiment: basic fibroblast growth factor binding to printed compounds – biochemical, small-molecule microarray, 635/667 nm fluorescence, primary screen (AID 1133); conditions: FGF2, fluorescence 635/667, higher = more signal
Chain of Fibroblast growth factor 2 (Homo sapiens) (P09038 whole entry, looked up): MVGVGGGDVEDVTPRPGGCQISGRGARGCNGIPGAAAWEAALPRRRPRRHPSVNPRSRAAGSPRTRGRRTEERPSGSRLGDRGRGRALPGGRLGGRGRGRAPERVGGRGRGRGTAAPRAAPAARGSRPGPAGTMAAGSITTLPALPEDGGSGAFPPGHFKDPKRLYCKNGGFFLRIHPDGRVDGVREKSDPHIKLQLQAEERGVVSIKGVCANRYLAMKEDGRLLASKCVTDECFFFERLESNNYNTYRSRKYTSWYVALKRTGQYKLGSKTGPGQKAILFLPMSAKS

[7] = JC-1 mitochondrial potential readout, lung cancer cells – cell-based, A549, JC-1 fluorescence, basal, 24 h, 100 nL, profiling panel (AID 1138); conditions: higher = more signal;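 note: A549 lung adenocarcinoma cells under basal conditions with no added stimulus; test concentration not given here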
Lefty1 = Lefty1 protein binding to printed compounds – biochemical, small-molecule microarray, 635/667 nm fluorescence, primary screen (AID 1139); conditions: fluorescence 635/667, higher = more signal
[8] = system: wheat germ agglutinin (Triticum aestivum), Alexa647-labelled; experiment: Alexa647-WGA lectin binding to printed small molecules – biochemical, small-molecule microarray, 635/667 nm fluorescence, artefact control for SMM control-protein annotation, profiling panel (AID 1140); conditions: WGA-A647 binding, 635 nm fluorescence, higher = more signal;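 note: score merges 667 nm feature emission with signal to noise over triplicate slides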
[9] = target: Luciferin 4-monooxygenase (Photinus pyralis) (UniProt P08659); experiment: inhibition of purified Photinus pyralis luciferase – biochemical, luminescence, purified enzyme, 2006 set, primary screen (AID 1141); conditions: purified firefly luciferase, SteadyGlo luminescence, 30 min; higher = more signal, called active from +8 up or from −8 down;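 note: cell-free assay with purified firefly luciferase at 100 ng per well in PBS; test concentration not given here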
Chain of Luciferin 4-monooxygenase (Photinus pyralis) (P08659 whole entry, looked up): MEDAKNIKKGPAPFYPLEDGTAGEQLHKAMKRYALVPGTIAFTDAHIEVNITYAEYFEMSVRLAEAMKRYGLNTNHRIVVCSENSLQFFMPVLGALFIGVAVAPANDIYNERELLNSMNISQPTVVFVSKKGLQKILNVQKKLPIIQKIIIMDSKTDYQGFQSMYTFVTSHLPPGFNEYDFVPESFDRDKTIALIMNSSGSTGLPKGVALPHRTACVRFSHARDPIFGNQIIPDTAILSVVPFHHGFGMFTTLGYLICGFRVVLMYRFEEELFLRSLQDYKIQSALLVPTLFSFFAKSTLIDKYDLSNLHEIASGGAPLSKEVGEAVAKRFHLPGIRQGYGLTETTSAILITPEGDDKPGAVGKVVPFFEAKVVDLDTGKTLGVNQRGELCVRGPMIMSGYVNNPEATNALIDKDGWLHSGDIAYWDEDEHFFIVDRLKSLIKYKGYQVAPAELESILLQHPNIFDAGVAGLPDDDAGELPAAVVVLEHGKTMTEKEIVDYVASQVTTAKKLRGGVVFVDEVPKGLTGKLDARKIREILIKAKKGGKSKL

Row | Structure (SMILES) | composite z-score [1] | composite z-score [2] | composite z-score [3] | composite z-score [4] | composite z-score [5] | composite z-score [6] | z-score [7] | composite z-score (Lefty1) | composite z-score [8] | z-score [9]
1 | COCC(=C=CC[C@@H](O)c1cccc(OCCO)c1)CCO | -0.128 | -0.113 | -0.128 | 0.984 | 0.734 | 0.377 | 0.293 | 0.565 | 1.1 | -1.31 (inactive)
2 | CC(C)C[C@@H]1NC(=O)[C@@]23C(=O)N[C@@H](Cc4ccccc4)C2[C@H](C)[C@@]2(C)O[C@H]2C3/C=C/C/C=C\CNC(=O)[C@@H](C)NC1=O (stereo not given in full) | -0.471 | -0.522 | -0.647 | -0.67 | 0.418 | 0.901 | 0.0204 | 0.709 | 0.808 | 0.757 (inactive)
3 | COc1ccc([Si](C)(C)[C@@H]2[C@@H](CC(=O)N3Cc4ccccc4C[C@H]3CO)O[C@]3(C(=O)N(c4ccccc4)c4ccccc43)[C@H]2C)cc1 | 2.39 | 0.957 | 0.983 | 0.813 | 1.36 | 1.46 | 0.277 | 1.04 | 1.53 | 0.348 (inactive)
4 | CCOC(=O)C1=CCC(c2ccco2)N(S(=O)(=O)c2ccc(C)cc2)C1 (stereo not given) | 1.1 | 1.2 | 0.841 | 0.965 | 1.1 | 0.377 | -0.664 | 0.851 | 0.832 | -1.58 (inactive)
5 | CC(C)C(=C=CC[C@@H](O)c1cccc(OCCO)c1)C[C@@H](O)COCc1ccccc1 | 0.292 | 0.158 | -0.276 | 0.0013 | 0.844 | 0.34 | 1.6 | 0.318 | 0.866 | -2.11 (inactive)
6 | C=CCC(OC(C)=O)[C@@H]1[C@@H](N(Cc2cc3ccccc3o2)C(=O)c2ccc(-c3ccccc3)cc2)c2cc(OCCCO)ccc2N1C(=O)Cc1ccc(OC)cc1 (stereo not given in full) | -0.289 | -0.27 | -0.19 | 0.457 | 0.453 | 0.245 | 0.64 | 0.16 | 0.307 | -0.189 (inactive)
7 | C=C(/C(=C/C[C@@H](OC(=O)c1ccncc1)c1cccc(OCCO)c1)c1cnc2ccccc2c1)C(C)C | 0.787 | 1.09 | 0.329 | 0.807 | 1.42 | 2.01 | 1.02 | 1.2 | 1.29 | -1.47 (inactive)
8 | O=C1N[C@@H](Cc2ccccc2)C(=O)N2[C@@H]1C[C@@H](C(=O)O)[C@H]2c1ccc(O)cc1 | 2.01 | -0.219 | -0.11 | 0.68 | 1.35 | 1.26 | 0.0945 | 1.58 | 0.828 | -1.43 (inactive)
